Reference: PubChem BioAssay (NCATS)
Results filed as inconclusive are left out. Unmarked numbers belong to inactive results. Active and inactive are the calls of the source. Calls come from the whole dose curve; as a rule, active = well fitted inhibition curve with a large enough effect; inconclusive = small, poorly fitted or top-dose-only effect; inactive = no such curve, though single readings can be large or run the other way.

Each molecule was assayed on Zika virus NS2B-NS3 protease (linked construct) (assay: Primary screen NINDS Rhodamine qHTS for Zika virus inhibitors (AID 1347160; note: nearly all actives have a fitted effect of over 55% in size)). Conditions: purified NS2B-NS3 protease, Rhodamine110 substrate fluorescence; series mostly up to 33.1 µM; activity change, negative = inhibition: at the top concentration.
How it was run: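 Aprotinin served as in-plate control. Conditions: 25 nM linked NS2B-NS3, pH 8.0 Tris buffer, titrated compounds, 15 min preincubation and 15 min reaction with 1.5 microM Rhod110 substrate at room temperature.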
% is set by controls: 0 for no effect and ±100 for the full control effect; potency is the fitted concentration of half-maximal effect.

Going from `COc1ccc(C(=O)CC(=O)O)c2c1C=CC(C)(C)O2` to `Cc1occc(=O)c1O[C@@H]1O[C@H](CO)[C@@H](O)[C@H](O)[C@H]1O`, the “activity change, negative = inhibition” value rises from 1.16% [at 57.1 µM] to 23.7% [at 57.1 µM].

Compared with `c1ccc2c(Nc3nnc(-c4ccncc4)s3)cccc2c1`, `N#Cc1cc(-c2n[nH]c(-c3ccncc3)n2)ccn1` is lower in “activity change, negative = inhibition” value: 12.8% [at 57.1 µM] for the first, 1.78% [at 57.1 µM] for the second.

First: O=[N+]([O-])c1cc(Cl)ccc1S(=O)(=O)N1CCN(Cc2ccccc2)CC1
Second: Cc1cc(C(=O)N2Cc3cnn(C)c3Nc3ccccc32)ccc1CNC(=O)N1CCN(Cc2cc(O)cc(O)c2)CC1
The “activity change, negative = inhibition” value of the first is lower: 5.99% [at 57.1 µM] for the first, 79.7% [at 57.1 µM] for the second.

Compared with `COc1ccc(-n2c(SCC#N)nc3sc4c(c3c2=O)CCCC4)cc1`, `O=C(/C=C/C=C/c1ccc2c(c1)OCO2)N1CCCCC1` is higher in “activity change, negative = inhibition” value: 6.37% [at 57.1 µM] for the first, 10.3% [at 57.1 µM] for the second.

`C/C(=C\C(=O)C[C@@]12C(=O)O[C@]3(C)CC[C@H]1C[C@H]23)C(N)=O` was tested, and the “activity change, negative = inhibition” value was -29.6% [at 57.1 µM].

In the case of `CC1(C(=O)O)CCCC2(C)C3CCC4CC3(CCC12)CC4(O)CO` (stereo not given), the “outcome” value is reported as “inactive [at 33.1 µM]”.
With `COC(=O)C1=COC(O[C@@H]2O[C@H](COC(=O)/C=C/c3ccc(O)cc3)[C@@H](O)[C@H](O)[C@H]2O)C2C(CO)=CCC12` (stereo not given in full) the “outcome” value was “inactive [at 33.1 µM]”.
For `CC[C@@H](C)[C@H](N)C(=O)N1Cc2ccccc2C1`, the “outcome” value was “inactive”.
For `CC(=O)N[C@H]1[C@H](O[C@H]2CC[C@]3(C)C4CC=C5[C@@H]6CC(C)(C)CC[C@]6(C(=O)O)[C@H](O)C[C@@]5(C)[C@]4(C)CC[C@H]3C2(C)C)O[C@H](CO)[C@@H](O)[C@@H]1O` (stereo not given in full), the “outcome” value was “inactive [at 15.1 µM]”.
With `N#Cc1cccc(-c2nc(-c3cccnc3)no2)c1` the “outcome” value was “inactive [at 33.1 µM]”.
For `O=C(CC1CC(c2ccc(F)cc2F)=NO1)N1CCOCC1` (stereo not given), the “outcome” value was “inactive”.

Compared with `OC[C@H]1O[C@@H](OC[C@H]2O[C@@H](OCc3ccccc3)[C@H](O)[C@@H](O)[C@@H]2O)[C@H](O)[C@@H](O)[C@@H]1O`, `O=C(/C=C/c1ccc(O)cc1)OCC1OC(O)C(OC2OC(CO)C(O)C(O)C2O)C(O)C1O` (stereo not given) is lower in “activity change, negative = inhibition” value: 33.9% for the first, 22.5% for the second.

Going from `C[C@H]1[C@@H](O)[C@H](O)C2[C@]3(C)C([C@@H](O)[C@H]4OC(=O)[C@@H]1[C@@]24C)[C@](C)(O)C=C[C@H]3O[C@@H]1O[C@H](CO)[C@@H](O)[C@H](O)[C@H]1O` (stereo not given in full) to `CC1=CC(=O)CC(C)(C)C1CO[C@@H]1O[C@H](CO)[C@@H](O)[C@H](O)[C@H]1O` (stereo not given in full), the “activity change, negative = inhibition” value falls from 22.3% to 12.1%.

First: C=C1CCC2[C@](C)(CO)CCC[C@@]2(C)[C@@H]1CCC1=CCOC1=O (stereo not given in full)
Second: CC(=O)O[C@@H]1C[C@@H](C)[C@](O)(CCC2=CC(=O)OC2)[C@@]2(C)CCCC(C)(C)C12 (stereo not given in full)
The “activity change, negative = inhibition” value of the first is lower: 0.041% for the first, 8.15% for the second.

Compared with `NC1Nc2ccccc2C1(N)CC1NC(=O)C(Cc2ccccc2)NC(=O)C(Cc2ccccc2)NC1=O` (stereo not given), `O=C(O)c1cccc(C(=O)CCC2OC(n3cnc4c(=O)[nH]cnc43)C(O)C2O)c1` (stereo not given) is higher in “activity change, negative = inhibition” value: -25.5% for the first, 22.1% for the second.

First: CC1=C2C[C@H]3OC(=O)[C@H](O)[C@@]4(O)[C@@H](C)[C@@H](O)[C@H](O)C([C@@]2(C)[C@H](O)[C@@H](O)C1)[C@@]34C (stereo not given in full)
Second: COc1cc(CC2COC(c3ccc(OC4OC(CO)C(O)C(O)C4O)c(OC)c3)C2CO)ccc1O (stereo not given)
The “activity change, negative = inhibition” value of the first is higher: 4.57% for the first, -9.65% for the second.

First: CCC(C)C1NC(=O)C2C(C)CCN2C(=O)C(CC(O)CO)OC(=O)CCNC(=O)C(C)N(C)C(=O)C(C(C)C)N(C)C1=O (stereo not given)
Second: O=C(Nc1ccn(Cc2c(F)cccc2C(F)(F)F)n1)c1c(F)cccc1F
The “activity change, negative = inhibition” value of the first is lower: -9.78% [at 15.1 µM] for the first, 21.2% [at 15.1 µM] for the second.

`CC1(C)CC=C(C#Cc2ccccc2)c2cc(/C=C/c3ccc(C(=O)O)cc3)ccc21` was tested, and the Potency was 15.8 µM (active).
In the case of `CC(C)c1ccc2c(c1)CCC1[C@](C)(C(=O)O)CCC[C@]21C` (stereo not given in full), the Potency is reported as 12.4 µM (active).

With `CC(=O)O[C@@H]1[C@H](O[C@@H]2O[C@H](CO)[C@@H](O)[C@H](O)[C@H]2O)[C@@H](O[C@@H]2O[C@@H](C)[C@H](O)[C@@H](O[C@@H]3O[C@H](CO)[C@@H](O)[C@H](O)[C@H]3O)[C@H]2O)[C@H](OC(=O)[C@]23CCC(C)(C)C[C@H]2C2=CCC4[C@@]5(C)C[C@H](O)[C@H](O[C@@H]6O[C@H](C(=O)O)[C@@H](O)[C@H](O)[C@H]6O)[C@@](C)(C(=O)O)C5CC[C@@]4(C)[C@]2(C)CC3)O[C@@H]1C` (stereo not given in full) the “activity change, negative = inhibition” value was 0.442% [at 10.7 µM].
